# Data taken from PubChem BioAssay (NCI).
# The panel holds about 79,000 compounds, 15% with a hit somewhere; the sample as a whole holds those more often. A number with no mark means an inactive call. Activity calls are given as the source filed them. Rule as the data show it: active = growth inhibition above about 70%; inactive = the rest.
# Assay: NCI Yeast Anticancer Drug Screen. Data for the wt2 strain (AID 169);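 also: 0% = growth of vehicle-treated yeast cultures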
# Conditions: S. cerevisiae wt2 strain growth inhibition, hits give high values
# Description: Growth inhibition of yeast strains with defined genetic alterations is measured as a screen for potential anti-cancer activity. Selected strains with alterations in DNA damage repair or cell cycle control were exposed to compounds and growth inhibition was measured relative to vehicle treated controls. The strain used in this assay is wt2
Structure (SMILES),growth inhibition (at 1.2 µM) [%],growth inhibition (at 3.7 µM) [%],growth inhibition (at 11.0 µM),growth inhibition (at 33.0 µM),growth inhibition (at 100.0 µM)
CCC(=O)C1=C(O)c2cc(OC)ccc2CC1C(=O)OC (stereo not given),-2,3,8%,14%,30%
Cc1cc(O)c(C(C)C)cc1SC#N,-11,-24,52%,36%,98% (active)
c1ccc2c(c1)ccn2CCc1c[nH]c2ccccc12,-29,-28,-20%,20%,97% (active)
O=S(=O)(NNc1ccccc1)c1ccccc1,-2,-1,2%,16%,67%
O=C1c2ccccc2-c2cc3ccccc3c(=O)n21,4,9,31%,73% (active),73% (active)
CC1=CC(C)(C)SC(SSSC2=NC(C)=CC(C)(C)S2)=N1,-5,-6,-4%,4%,85% (active)
CCC(C)(C)c1ccc(Oc2ccccc2)c(N)c1,-17,0,97% (active),99% (active),99% (active)
ClCCCOc1c(Cl)cc(Cl)cc1Cl,-7,1,-7%,-2%,-8%
